Inconclusive results are not listed. Active and inactive are the calls of the source. How the source made its calls, unless noted: active means hit-call score of the fitted dose curve at least 0.9, where 1 is the maximum; inactive means score below 0.9.
Tests used:
[1] = molecular target: human Retinoid X Receptor beta (RXRb), RXRB (gene 6257) (UniProt P28702); experiment: ATG_RXRb_TRANS: Attagene TRANS-FACTORIAL HepG2 Assay for human Retinoid X Receptor beta (RXRb) (AID 2283013; active means hit-call score of the fitted dose curve at least 0.9, where 1 is the maximum)
Sequence of human Retinoid X Receptor beta (RXRb), RXRB (gene 6257) (P28702 whole entry, looked up, the tested form may be a part): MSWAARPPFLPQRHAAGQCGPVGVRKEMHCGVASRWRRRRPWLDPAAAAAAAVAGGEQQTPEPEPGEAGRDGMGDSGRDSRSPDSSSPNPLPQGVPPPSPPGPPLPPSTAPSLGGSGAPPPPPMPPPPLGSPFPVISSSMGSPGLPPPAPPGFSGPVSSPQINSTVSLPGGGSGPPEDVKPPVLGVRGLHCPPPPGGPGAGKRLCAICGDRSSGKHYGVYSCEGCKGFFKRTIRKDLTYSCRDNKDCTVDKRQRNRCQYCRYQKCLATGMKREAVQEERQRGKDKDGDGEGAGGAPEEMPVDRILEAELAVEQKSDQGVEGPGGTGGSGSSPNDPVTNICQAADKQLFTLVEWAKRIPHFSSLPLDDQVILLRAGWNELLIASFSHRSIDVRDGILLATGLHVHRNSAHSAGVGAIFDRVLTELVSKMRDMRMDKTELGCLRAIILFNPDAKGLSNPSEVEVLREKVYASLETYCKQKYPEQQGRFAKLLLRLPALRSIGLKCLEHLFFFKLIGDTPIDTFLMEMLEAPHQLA
How it was run: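 HepG2 cells transiently transfected with multiplexed reporter units driven by GAL4-UAS and exogenous chimeric NR-Gal4 proteins; treated 24 h. Reporter mRNA measured by RT-PCR, 6-FAM labelling and capillary electrophoresis; gain-of-signal fitted versus DMSO baseline.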

[2] = molecular target: human Thyroid Receptor alpha (THRa1), THRA (gene 7067) (UniProt P10827); experiment: ATG_THRa1_TRANS: Attagene TRANS-FACTORIAL HepG2 Assay for human Thyroid Receptor alpha (THRa1) (AID 2283014; active means hit-call score of the fitted dose curve at least 0.9, where 1 is the maximum)
Sequence of human Thyroid Receptor alpha (THRa1), THRA (gene 7067) (P10827 whole entry, looked up, the tested form may be a part): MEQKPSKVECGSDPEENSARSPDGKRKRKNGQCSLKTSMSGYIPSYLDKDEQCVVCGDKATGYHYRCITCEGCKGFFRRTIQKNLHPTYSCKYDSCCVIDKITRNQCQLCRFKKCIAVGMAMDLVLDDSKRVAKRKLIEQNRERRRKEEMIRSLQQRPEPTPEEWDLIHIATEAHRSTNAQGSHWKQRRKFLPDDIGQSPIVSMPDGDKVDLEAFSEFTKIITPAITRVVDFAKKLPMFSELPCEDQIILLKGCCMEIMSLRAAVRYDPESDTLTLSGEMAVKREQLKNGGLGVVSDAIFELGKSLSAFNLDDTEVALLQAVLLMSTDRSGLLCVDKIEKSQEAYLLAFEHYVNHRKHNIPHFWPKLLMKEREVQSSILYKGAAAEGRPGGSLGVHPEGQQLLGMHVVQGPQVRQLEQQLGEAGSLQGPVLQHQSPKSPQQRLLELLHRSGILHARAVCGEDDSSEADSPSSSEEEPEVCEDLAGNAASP
How it was run: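 HepG2 cells transiently transfected with multiplexed GAL4-UAS reporter units for exogenous chimeric THRa1-Gal4; reporter mRNA measured 24 h after dosing by RT-PCR, 6-FAM labelling, HpaI digestion and capillary electrophoresis. Gain-of-signal fitted versus DMSO baseline.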

[3] = read-out: E-selectin (Homo sapiens) (UniProt P16581); experiment: BSK_3C_Eselectin: BioMAP Diversity Plus: 3C Assay for Eselectin Biomarker Activity (AID 2283015); details: primary human endothelial cells (HUVEC); actives raise or lower the signal;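 further: cell surface E-selectin protein quantified by ELISA 24 h after dosing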
How it was run: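 Primary human umbilical vein endothelial cells (3C system) were dosed with chemical and cell-surface E-selectin measured by ELISA 24 h later. Bidirectional curve fitting used DMSO as negative control and baseline.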

[4] = read-out: Interleukin-1 alpha (IL1a), IL1A (gene 3552); experiment: BSK_BE3C_IL1a: BioMAP Diversity Plus: BE3C Assay for Interleukin-1 alpha (IL1a) Biomarker Activity (AID 2283016); details: primary human bronchial epithelial cells; actives raise or lower the signal
How it was run: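 Human primary bronchial epithelial cells (BE3C system) were dosed with compound and IL-1a measured by ELISA 24 h later. Activity was fitted bidirectionally against DMSO baseline; cytotoxicity was tracked in parallel cultures by SRB total-protein staining.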

[5] = read-out: Monocyte Chemoattractant Protein-1 (MCP1), CCL2 (gene 6347); experiment: BSK_3C_MCP1: BioMAP Diversity Plus: 3C Assay for Monocyte Chemoattractant Protein-1 (MCP1) Biomarker Activity (AID 2283017); details: primary human endothelial cells (HUVEC); actives raise or lower the signal
How it was run: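 Primary human umbilical vein endothelial cells (3C system) were exposed to test chemical for 24 h, after which MCP-1 was quantified by ELISA. Activity was fitted bidirectionally against DMSO as negative control and baseline.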

[6] = read-out: Monocyte Chemoattractant Protein-1 (MCP1), CCL2 (gene 6347); experiment: BSK_4H_MCP1: BioMAP Diversity Plus: 4H Assay for Monocyte Chemoattractant Protein-1 (MCP1) Biomarker Activity (AID 2283018); details: primary human endothelial cells (HUVEC); actives raise or lower the signal
How it was run: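 Human umbilical vein endothelial cells (4H system) dosed with chemical; MCP-1 measured by ELISA 24 h after dosing. Bidirectional curve fitting against DMSO negative control as baseline; parallel SRB total-protein staining tracks overt cytotoxicity.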

[7] = read-out: Human Leukocyte Antigen - DR isotype (HLADR), HLA-DRA (gene 3122); experiment: BSK_3C_HLADR: BioMAP Diversity Plus: 3C Assay for Human Leukocyte Antigen - DR isotype (HLADR) Biomarker Activity (AID 2283019); details: primary human endothelial cells (HUVEC); actives raise or lower the signal;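 further: ELISA of cell-surface HLA-DR on HUVEC 24 h after dosing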
How it was run: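 Primary human umbilical vein endothelial cells (3C system) were dosed with compound and cell-surface HLA-DR was quantified by ELISA at 24 h. Activity was fitted bidirectionally against DMSO as negative control and baseline.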

[8] = read-out: Interleukin-8 (IL8), CXCL8 (gene 3576); experiment: BSK_3C_IL8: BioMAP Diversity Plus: 3C Assay for Interleukin-8 (IL8) Biomarker Activity (AID 2283020); details: primary human endothelial cells (HUVEC); actives raise or lower the signal
How it was run: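 Primary human umbilical vein endothelial cells (3C system) were exposed to test chemical for 24 h, then IL-8 was quantified by ELISA. Responses were fitted bidirectionally against DMSO vehicle as baseline.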

[9] = read-out: Monokine induced gamma interferon (MIG), CXCL9 (gene 4283); experiment: BSK_3C_MIG: BioMAP Diversity Plus: 3C Assay for Monokine induced gamma interferon (MIG) Biomarker Activity (AID 2283021); details: primary human endothelial cells (HUVEC); actives raise or lower the signal
How it was run: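 Primary human umbilical vein endothelial cells in the 3C system were exposed to chemical for 24 h, after which MIG was quantified by ELISA. Activity was fitted bidirectionally against DMSO as negative control and baseline.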

[10] = molecular target: human Vitamin D Receptor (VDR), VDR (gene 7421) (UniProt P11473); experiment: ATG_VDR_TRANS: Attagene TRANS-FACTORIAL HepG2 Assay for human Vitamin D Receptor (VDR) (AID 2283022; active means hit-call score of the fitted dose curve at least 0.9, where 1 is the maximum)
Sequence of human Vitamin D Receptor (VDR), VDR (gene 7421) (P11473 whole entry, looked up, the tested form may be a part): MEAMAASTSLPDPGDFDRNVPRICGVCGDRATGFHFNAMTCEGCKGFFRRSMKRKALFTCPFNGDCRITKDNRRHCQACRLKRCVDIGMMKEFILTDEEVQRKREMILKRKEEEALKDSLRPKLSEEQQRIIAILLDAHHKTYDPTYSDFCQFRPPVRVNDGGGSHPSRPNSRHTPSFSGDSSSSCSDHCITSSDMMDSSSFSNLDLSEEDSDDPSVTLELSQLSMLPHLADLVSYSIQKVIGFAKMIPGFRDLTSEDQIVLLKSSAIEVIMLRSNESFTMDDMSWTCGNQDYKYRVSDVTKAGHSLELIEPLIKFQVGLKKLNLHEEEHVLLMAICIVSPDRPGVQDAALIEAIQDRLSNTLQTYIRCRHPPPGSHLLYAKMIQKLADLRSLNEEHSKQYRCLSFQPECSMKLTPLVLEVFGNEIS
How it was run: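 HepG2 cells were transiently transfected with multiple GAL4-UAS reporter units, so signal reflects exogenous chimeric receptor-Gal4 activity. After 24 h compound exposure, reporter mRNA was measured by RT-PCR, fluorescent labelling and capillary electrophoresis, fitted for gain of signal versus DMSO.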

[11] = BSK_3C_SRB: Viability Assessment in the BioMAP Diversity Plus: 3C Assay (AID 2283023); details: primary human endothelial cells (HUVEC);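 further: fitted both ways against DMSO so a hit may be signal rise or drop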
How it was run: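 Primary human umbilical vein endothelial cells in the 3C system were read 24 h after compound dosing. Total protein was stained with 0.1% sulforhodamine B after 10% TCA fixation and read at 560 nm, with bidirectional fitting against DMSO as baseline.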

[12] = read-out: Matrix Metallopeptidase 1 (MMP1), MMP1 (gene 4312); experiment: BSK_BE3C_MMP1: BioMAP Diversity Plus: BE3C Assay for Matrix Metallopeptidase 1 (MMP1) Biomarker Activity (AID 2283024); details: primary human bronchial epithelial cells; actives raise or lower the signal
How it was run: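 Primary human bronchial epithelial cells were dosed with test chemicals, and MMP1 levels were measured by ELISA 24 h later. Data were fitted bidirectionally against DMSO as the negative control and activity baseline.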

[13] = BSK_3C_Vis: BioMAP Diversity Plus: 3C Assay for Morphology Visualization (AID 2283025); details: primary human endothelial cells (HUVEC);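 further: fitted both ways so gain or loss versus DMSO counts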
How it was run: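 Human umbilical vein endothelial cells in the 3C system were imaged by light microscopy 24 h after chemical dosing to record cell morphology. Activity was fitted bidirectionally against DMSO as negative control and baseline; the endpoint serves as a background control.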

[14] = read-out: Pselectin, SELP (gene 6403); experiment: BSK_4H_Pselectin: BioMAP Diversity Plus: 4H Assay for Pselectin Biomarker Activity (AID 2283026); details: primary human endothelial cells (HUVEC); actives raise or lower the signal
How it was run: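 Primary human umbilical vein endothelial cells were exposed to test chemical for 24 h, then cell-surface P-selectin was quantified by ELISA. Activity was fitted bidirectionally against DMSO as negative control and baseline.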

[15] = BSK_BE3C_SRB: Viability Assessment in the BioMAP Diversity Plus: BE3C Assay (AID 2283028); details: primary human bronchial epithelial cells
How it was run: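 Human primary bronchial epithelial cells were exposed to test chemicals for 24 h. Total protein in parallel cultures was then measured by staining with 0.1% sulforhodamine B after 10% TCA fixation, with absorbance read at 560 nm. Activity was fitted bidirectionally against DMSO.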

[16] = read-out: Thrombomodulin, THBD (gene 7056); experiment: BSK_3C_Thrombomodulin: BioMAP Diversity Plus: 3C Assay for Thrombomodulin Biomarker Activity (AID 2283029); details: primary human endothelial cells (HUVEC); actives raise or lower the signal
How it was run: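 Primary human umbilical vein endothelial cells (3C system) were exposed to chemical for 24 h, then thrombomodulin levels were measured by ELISA. Activity was fitted bidirectionally against the DMSO negative control as baseline.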

[17] = read-out: Vascular endothelial growth factor receptor 2 (Homo sapiens) (UniProt P35968); experiment: BSK_4H_VEGFRII: BioMAP Diversity Plus: 4H Assay for Vascular endothelial growth factor receptor 2 (VEGFR2) Biomarker Activity (AID 2283031); details: primary human endothelial cells (HUVEC); actives raise or lower the signal
How it was run: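 Primary human umbilical vein endothelial cells in the BioMAP 4H system were dosed with test chemical, and 24 h later VEGFRII was measured by ELISA. Activity was fitted bidirectionally against DMSO as negative control and baseline.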

[18] = read-out: Human Leukocyte Antigen - DR isotype (HLADR), HLA-DRA (gene 3122); experiment: BSK_BE3C_HLADR: BioMAP Diversity Plus: BE3C Assay for Human Leukocyte Antigen - DR isotype (HLADR) Biomarker Activity (AID 2283032); details: primary human bronchial epithelial cells; actives raise or lower the signal
How it was run: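 Human primary bronchial epithelial cells in the BE3C system were exposed to chemicals for 24 h, after which HLA-DR levels were quantified by ELISA. Activity was fitted bidirectionally, gain or loss of signal, against DMSO as negative control and baseline.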

[19] = read-out: Vascular cell adhesion molecule 1 (VCAM1), VCAM1 (gene 7412); experiment: BSK_4H_VCAM1: BioMAP Diversity Plus: 4H Assay for Vascular cell adhesion molecule 1 (VCAM1) Biomarker Activity (AID 2283033); details: primary human endothelial cells (HUVEC); actives raise or lower the signal;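 further: cell-surface VCAM-1 protein measured by ELISA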
How it was run: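 Primary human umbilical vein endothelial cells were exposed to chemicals for 24 h, after which VCAM-1 was quantified by ELISA. Responses were fitted bidirectionally against DMSO as negative control and activity baseline.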

[20] = read-out: Interferon-gamma inducible Protein 10 (IP10), CXCL10 (gene 3627); experiment: BSK_BE3C_IP10: BioMAP Diversity Plus: BE3C Assay for Interferon-gamma inducible Protein 10 (IP10) Biomarker Activity (AID 2283034); details: primary human bronchial epithelial cells; actives raise or lower the signal
How it was run: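 Human primary bronchial epithelial cells were exposed to chemicals for 24 hours, after which IP-10 levels were measured by ELISA. Data were fitted bidirectionally against DMSO, which served as the negative control and activity baseline.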

Measured: AC50

Sequence of E-selectin (Homo sapiens) (P16581 whole entry, looked up): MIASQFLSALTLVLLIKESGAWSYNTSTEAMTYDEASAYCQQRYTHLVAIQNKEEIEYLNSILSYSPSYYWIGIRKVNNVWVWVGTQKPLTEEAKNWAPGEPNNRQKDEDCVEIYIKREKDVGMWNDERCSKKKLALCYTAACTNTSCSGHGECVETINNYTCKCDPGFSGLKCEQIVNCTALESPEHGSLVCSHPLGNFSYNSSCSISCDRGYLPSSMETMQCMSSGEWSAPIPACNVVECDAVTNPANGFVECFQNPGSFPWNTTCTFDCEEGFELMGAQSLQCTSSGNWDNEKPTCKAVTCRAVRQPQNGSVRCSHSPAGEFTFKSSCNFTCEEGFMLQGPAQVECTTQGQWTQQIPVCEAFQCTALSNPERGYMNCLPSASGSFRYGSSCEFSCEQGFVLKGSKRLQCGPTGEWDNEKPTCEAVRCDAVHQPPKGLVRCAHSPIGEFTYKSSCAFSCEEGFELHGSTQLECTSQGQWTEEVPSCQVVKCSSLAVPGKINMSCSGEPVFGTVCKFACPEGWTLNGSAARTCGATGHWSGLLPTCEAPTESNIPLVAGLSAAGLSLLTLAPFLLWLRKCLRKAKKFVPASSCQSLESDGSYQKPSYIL

COc1c2ccoc2cc2oc(=O)ccc12
inactive: [1] | [2]

COC(=O)c1c(C)cc(O)c(C)c1O
inactive: [1] | [2]

CC(C)(C)C1CCCCC1=O (centres undefined)
active: [1] 91.4 µM
inactive: [2]

OCCCS
inactive: [1]

CC(C)(Oc1ccc(C2CC2(Cl)Cl)cc1)C(=O)O (centres undefined)
inactive: [1] | [2]

CC(C)CCCC(C)CC=O (centres undefined)
inactive: [1] | [2]

CC=CCO
inactive: [1] | [2]

O=C1CCCCCN1SSN1CCCCCC1=O
inactive: [1] | [2]

[Cl][Nd]([Cl])[Cl]
inactive: [1] | [2]

CCC(C)OC(=O)c1ccc(O)cc1 (centres undefined)
inactive: [2]
active: [1] 70.8 µM

CCCCCCCC/C=C\CCCCCCCC(=O)O
inactive: [2]
active: [1] 68 µM

CC=CC(F)(F)C(F)(F)C(F)(F)F
inactive: [1] | [2]

CC(=O)OC1C2(C)CCC(C2)C1(C)C (centres undefined)
inactive: [1] | [2]

Cc1cccc(N(C)C(=S)Oc2ccc3ccccc3c2)c1
active: [1] 32.6 µM
inactive: [2]

OCCN(CCO)c1ccccc1
inactive: [1] | [2]

O=S(=O)(O)c1cc(S(=O)(=O)O)c2ccc3c(S(=O)(=O)O)cc(S(=O)(=O)O)c4ccc1c2c43
inactive: [1] | [2]

Cc1c(C)c([N+](=O)[O-])c(C(C)(C)C)c([N+](=O)[O-])c1C
active: [1] 1.7 µM

CC1(C)O[C@@H]2C[C@H]3[C@@H]4C[C@H](F)C5=CC(=O)C=C[C@]5(C)[C@@]4(F)[C@@H](O)C[C@]3(C)[C@]2(C(=O)CO)O1
inactive: [1] | [2]

C[Si](C)O[Si](C)(C)O[Si](C)(C)O[Si](C)C
inactive: [1] | [2]

CC(C)CC(O)Cc1ccccc1 (centres undefined)
inactive: [1] | [2]

CC(=O)Oc1ccc(C)cc1
inactive: [1]

CCOCC(=O)O
inactive: [1] | [2]

CCc1ccc2c(c1)C(=O)c1ccccc1C2=O
inactive: [1] | [2]

C=CC(=O)NC(C)(C)CS(=O)(=O)O
inactive: [1] | [2]

O=C1C=CC(=O)O1
inactive: [1] | [2]

COC(=O)/C=C\C(=O)O
inactive: [1]

CC/C=C\CCOC(=O)CCCCC
inactive: [1]

CCOc1ccc(N)c([N+](=O)[O-])c1
inactive: [1] | [2]

C=C1C2CCC(C2)C1(C)C (centres undefined)
inactive: [1] | [2]

CN(C)c1ccc(C(=N)c2ccc(N(C)C)cc2)cc1
inactive: [1] | [2]

C[Si](C)(C)O[Si](O)(O)O
inactive: [1]

C=C(C)CCO
inactive: [2]
active: [1] 63.9 µM

C=CC(C)(CCC=C(C)C)OC(=O)CC(C)C (centres undefined)
active: [1] 30.5 µM
inactive: [2]

CCCCCCCCCCOC(C)=O
inactive: [1] | [2]

c1ccc(CCCc2ccncc2)cc1
inactive: [1] | [2]

CC(C)(C)c1ccc(-c2ccc(C(C)(C)C)cc2)cc1
inactive: [1] | [2]

CCCCCCCCc1ccc(Nc2ccc(CCCCCCCC)cc2)cc1
inactive: all assays above

CCCCCCCCCCC=CC#N
inactive: [2]
active: [1] 49.2 µM

Nc1ccc(-c2ccc(F)cc2)cc1
inactive: [1] | [2]

O=C1c2ccccc2C(=O)C1c1nc2ccccc2c(Br)c1O
inactive: [1] | [2]

CCCCC(CC)COCC1CO1 (centres undefined)
not listed: [10] | [13]
inactive: all other assays above

O=[N+]([O-])c1ccc(CO)cc1
inactive: [1] | [2]

O=Nc1ccc(O)cc1
not listed: [10]
inactive: all other assays above

CC(=O)c1ccc[nH]1
inactive: [1] | [2]

[Cl][Bi]([Cl])([c]1ccccc1)([c]1ccccc1)[c]1ccccc1
inactive: [2]
active: [1] 1.04 µM

CC(=O)OCC(=O)[C@@]12N=C(C)O[C@@H]1C[C@H]1[C@@H]3CCC4=CC(=O)C=C[C@]4(C)[C@H]3[C@@H](O)C[C@@]12C
active: [1] 1.62 µM
inactive: [2]

N#[N+]c1ccc2c(S(=O)(=O)[O-])cccc2c1O
inactive: all assays above

COc1cc(C)ccc1C(C)C
inactive: [2]
active: [1] 100 µM

CCOc1nc(F)cc2nc(S(=O)(=O)Nc3c(Cl)cccc3C(=O)OC)nn12
inactive: all assays above

From PubChem BioAssay (EPA / NIEHS)
